Active and inactive are the calls of the source. Unless noted, no rule for the calls is given here.
What was measured:
[1] = system: XIP peptide (Xip251-270) binding; test: XIP fragment 251-270 binding compounds – biochemical, small-molecule microarray, fluorescence 635/667 nm, 0.1 µg/mL protein, primary screen (AID 1182); conditions: fluorescent protein binding, 635 nm, higher = more signal, called active from +8 up or from −8 down
XIP peptide (Xip251-270) = test: compounds binding XIP fragment 251-270 – biochemical, small-molecule microarray, fluorescence 635/667 nm, 0.5 µg/mL protein, primary screen (AID 1183); conditions: fluorescence 635 nm, higher = more signal
[2] = blood-stage malaria parasite viability loss – strain 3D7, DAPI fluorescence, 100 nL, primary screen (AID 1184);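 also: parasites grown inside human red blood cells in medium with human serum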; conditions: P. falciparum 3D7 growth, 3 d, higher = more signal
[3] = molecular target: Homeobox protein Hox-A13 (Mus musculus) (UniProt Q62424); test: disruptors of Hoxa13 oligonucleotide interaction – biochemical, fluorescence polarization, labeled oligonucleotide, primary screen (AID 1185); conditions: Hoxa13:DNA binding, 15 min, higher = more signal, called active from +8 up or from −8 down
Sequence of Homeobox protein Hox-A13 (Mus musculus) (Q62424 whole entry, looked up): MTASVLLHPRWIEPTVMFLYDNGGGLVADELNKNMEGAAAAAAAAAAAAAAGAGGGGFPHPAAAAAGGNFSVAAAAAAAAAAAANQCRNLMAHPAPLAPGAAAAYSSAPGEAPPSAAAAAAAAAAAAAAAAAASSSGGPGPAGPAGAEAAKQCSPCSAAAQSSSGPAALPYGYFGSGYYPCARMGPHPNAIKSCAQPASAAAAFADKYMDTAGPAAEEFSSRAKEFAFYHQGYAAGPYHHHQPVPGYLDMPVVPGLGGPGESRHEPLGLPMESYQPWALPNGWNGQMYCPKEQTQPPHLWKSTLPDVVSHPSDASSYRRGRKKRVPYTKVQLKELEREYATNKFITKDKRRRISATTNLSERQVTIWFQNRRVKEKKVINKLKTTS

[4] = blockers of DNA damage checkpoint Chk1 activation – imaging, HeLa, hydroxyurea, phospho-Chk1 antibody, percent positive cells, primary screen (AID 1186); conditions: hydroxyurea-induced phospho-Chk1 immunofluorescence imaging, higher = more signal
[5] = blockers of DNA damage checkpoint Chk1 activation – imaging, HeLa, hydroxyurea, phospho-Chk1 nuclear intensity, primary screen (AID 1187); conditions: hydroxyurea-induced phospho-Chk1 immunofluorescence imaging, higher = more signal

| SMILES | composite z-score [1] | composite z-score (XIP peptide (Xip251-270)) | z-score [2] | z-score [3] | z-score [4] | z-score [5] |
| --- | --- | --- | --- | --- | --- | --- |
| COc1ccccc1CN1C(=O)c2ccccc2[C@@]2(Cc3ccccc3N(CC(C)C)C2=O)[C@@H]1c1ccc(CO)cc1 | -0.25 (inactive) | 0.607 | -0.422 | -0.795 (inactive) | -0.132 (inactive) | -0.425 (inactive) |
| COCCOC(=O)N1C(=O)[C@@]2(c3cc(C#CC4(O)CCCCCC4)ccc31)[C@H](c1ccccc1OCCO)N1[C@H](c3ccccc3)[C@H](c3ccccc3)OC(=O)[C@H]1[C@@H]2C(=O)N1CCN(c2ncccn2)CC1 | -0.0186 (inactive) | 0.744 | -2.23 | -0.571 (inactive) | -0.353 (inactive) | -0.189 (inactive) |
| CCS[C@H]1[C@@H](C(=O)O)[C@H](c2ccc(C)cc2)N(S(=O)(=O)c2ccc(C)cc2)[C@@H]1CC | 0.458 (inactive) | 0.327 | 0.184 | -2.35 (inactive) | -0.72 (inactive) | -0.307 (inactive) |
| C=CCC(OC(C)=O)[C@@H]1[C@@H](N(Cc2ccc(-c3ccccc3)cc2)C(=O)c2ccc(-c3ccccc3)cc2)c2cc(OCCCO)ccc2N1C(=O)Cc1ccc2ccccc2c1 (some centres not stated) | -0.313 (inactive) | -0.241 | 0.799 | -1.05 (inactive) | 0.321 (inactive) | 0.392 (inactive) |
| CC(C)C[C@@H]1NC(=O)[C@H](C(C)C)NC(=O)[C@@]23C(=O)N[C@@H](Cc4ccccc4)C2[C@H](C)[C@@]2(C)O[C@H]2C3/C=C/CC/C=C/CNC1=O (some centres not stated) | 0.758 (inactive) | 0.607 | -1.4 | -6.99 (inactive) | 0.0132 (inactive) | 0.432 (inactive) |
| N#Cc1ccc(NN2C(C(O)C(c3ccccc3)c3ccccc3)C=CC3C(=O)N(c4ccccc4)C(=O)C32)cc1 (configuration not stated) | 0.424 (inactive) | 0.646 | -0.231 | 1.55 (inactive) | 0.377 (inactive) | 0.484 (inactive) |
| COC(=O)[C@@]1(Cc2ccc(OC)cc2)[C@H]2c3cc(C(=O)N4CCCC4)n(Cc4ccc(C)c(F)c4F)c3C[C@H]2CN1C(=O)c1ccccc1 | 0.128 (inactive) | 0.715 | -1.12 | -0.498 (inactive) | -0.0213 (inactive) | -0.423 (inactive) |
| O=C1C[C@@](C(=O)NCCN2CCOCC2)(c2ccc([N+](=O)[O-])cc2)[C@@H](c2ccc(CO)cc2I)N1CC12CC3CC(CC(C3)C1)C2 | 0.634 (inactive) | 0.761 | -2.04 | -3.99 (inactive) | -0.894 (inactive) | -1.24 (inactive) |
| [N-]=[N+]=NCc1ccccc1[C@@H]1OC(c2ccc(OCCCO)cc2)=N[C@]1(Cc1ccccc1)C(=O)NCC(O)CO (some centres not stated) | -0.275 (inactive) | -0.0063 | -2.06 | -2.01 (inactive) | -0.0268 (inactive) | 0.117 (inactive) |
| COCCOC(=O)N1C(=O)[C@@]2(c3ccccc31)[C@H](c1ccc(O)cc1)N1[C@H](c3ccccc3)[C@H](c3ccccc3)OC(=O)[C@H]1[C@@H]2C(=O)Nc1nc2ccccc2s1 | 0.343 (inactive) | 0.78 | 0.194 | -0.526 (inactive) | -0.0228 (inactive) | 0.221 (inactive) |
| CCC(CC)C(O)C1C=CC2C(=O)NC(=O)C2N1Nc1ccc(Cl)cc1Cl (configuration not stated) | 0.625 (inactive) | 0.587 | -0.225 | -4.8 (inactive) | 0.724 (inactive) | 0.786 (inactive) |
| C=CCNC(=O)[C@@H]1[C@H]2C(=O)O[C@H](c3ccccc3)[C@H](c3ccccc3)N2[C@H](c2ccc(O)cc2)[C@@]12C(=O)N(C(=O)OCCOC)c1ccc(C#CCNC(N)=O)cc12 | 0.963 (inactive) | 0.787 | 0.251 | -2.11 (inactive) | -0.26 (inactive) | -0.436 (inactive) |
| COC(=O)[C@@]1(Cc2ccc(OC)cc2)[C@H]2c3cc(C(=O)N4CCCC4)n(CCN4CNCC4=O)c3C[C@H]2CN1C(=O)c1ccccc1 | 0.281 (inactive) | -0.35 | -1.8 | -4.34 (inactive) | 0.525 (inactive) | 0.163 (inactive) |
| O=C(CS)NCCCCCCNC(=O)[C@@H]1C[C@@H]2C(=O)N[C@@H](Cc3ccccc3)C(=O)N2[C@@H]1c1cccc(OCCO)c1 | 0.644 (inactive) | 0.763 | 1.17 | -2.64 (inactive) | 0.835 (inactive) | 1.17 (inactive) |
| COc1ccc(C#Cc2ccc3c(c2)[C@]2(C(=O)N3)[C@H](C(=O)NC[C@H](O)c3ccccc3)[C@H]3C(=O)O[C@H](c4ccccc4)[C@H](c4ccccc4)N3[C@@H]2c2ccc(O)cc2)cc1 | 0.627 (inactive) | 0.624 | -0.0029 | -0.752 (inactive) | -0.371 (inactive) | -0.628 (inactive) |
| COC(=O)[C@@]1(Cc2ccc(F)cc2)[C@H]2c3cc(C(=O)N4CCCC4)n(CCCNc4ncc(C(F)(F)F)cc4Cl)c3C[C@H]2CN1C(=O)c1ccccc1 | 0.1 (inactive) | 0.716 | -1.41 | -4.2 (inactive) | 0.919 (inactive) | 0.259 (inactive) |
| O=C1N(Cc2ccccc2)c2ccccc2[C@@H]2OC(c3ccc(OCCCO)cc3)=N[C@]12CCS(=O)(=O)c1ccccc1 | 0.7 (inactive) | 0.677 | -2.13 | 1.28 (inactive) | -0.413 (inactive) | -0.77 (inactive) |
| C=CCOC(=O)[C@@H]1[C@H]2C(=O)O[C@H](c3ccccc3)[C@H](c3ccccc3)N2[C@H](c2ccc(OCCOC(=O)[C@H]3C[C@H]4C(=O)N5CCC[C@H]5C(=O)N4[C@H]3c3ccc(O)cc3)cc2)[C@@]12C(=O)Nc1ccc(I)cc12 | 1.93 (inactive) | 0.833 | -1.56 | 1.53 (inactive) | -0.0415 (inactive) | 0.0454 (inactive) |
| CC(C)=CCN[C@H](CO)c1ccccc1 | -0.0202 (inactive) | -0.319 | -1.72 | 0.039 (inactive) | 0.257 (inactive) | -0.0254 (inactive) |
| COc1ccc(C(O)C2C=CC3C(=O)N(Cc4ccccc4)C(=O)C3N2n2cnnc2)cc1OCc1ccccc1 (configuration not stated) | 0.442 (inactive) | 0.159 | -0.951 | -2.23 (inactive) | -0.537 (inactive) | -0.462 (inactive) |
| COCCOC(=O)N1C(=O)[C@@]2(c3cc(C#CCC(C(=O)OC)C(=O)OC)ccc31)[C@H](c1ccccc1OCCO)N1[C@H](c3ccccc3)[C@H](c3ccccc3)OC(=O)[C@H]1[C@@H]2C(=O)N1CCN(c2ncccn2)CC1 | 0.311 (inactive) | 0.62 | -2.25 | 0.271 (inactive) | -0.225 (inactive) | -0.236 (inactive) |
| CCCC[C@H]1OB(O)C[C@H]2C1=C(COC)Cn1c(=O)n(-c3ccccc3)c(=O)n12 | 0.81 (inactive) | -0.305 | -1.29 | -2.41 (inactive) | -0.503 (inactive) | -0.639 (inactive) |
| COc1cc2c(cc1OC)CN(C(=O)[C@@H]1[C@H]3C(=O)O[C@H](c4ccccc4)[C@H](c4ccccc4)N3[C@H](c3ccc(O)cc3)[C@@]13C(=O)Nc1ccccc13)CC2 | 0.0997 (inactive) | 0.686 | -1.42 | -2.32 (inactive) | -0.478 (inactive) | -0.728 (inactive) |
| COc1cc(C(O)C2C=CC3C(=O)NC(=O)C3N2Nc2ccccn2)cc(OC)c1OC (configuration not stated) | -0.0962 (inactive) | 0.405 | 1.26 | -2.19 (inactive) | 0.209 (inactive) | 0.228 (inactive) |
| CCN(CC)c1ccc(N2CC=CC34O[C@@H]5C=CCCOC(=O)C5[C@H]3C(=O)N(CCCCCCO)[C@@H]4C2=O)cc1 (some centres not stated) | 0.0059 (inactive) | 0.375 | -0.459 | -5.73 (inactive) | -0.43 (inactive) | 0.419 (inactive) |
| CCOC(=O)C[C@H]1[C@H](OC(=O)c2ccc(C(=O)c3ccccc3)cc2)[C@@H](NC(=O)c2ccc3ccccc3c2)c2cc(OCCCO)ccc2N1C(=O)Cc1ccc(OC)cc1 | 0.135 (inactive) | -0.011 | -1.06 | -1.59 (inactive) | -0.0477 (inactive) | -0.0525 (inactive) |
| Cc1ccc([C@@H]2C[C@@H](Sc3ccccc3)[C@H](C(=O)O)CN2S(=O)(=O)c2ccc(C)cc2)cc1 | 0.571 (inactive) | 0.8 | -0.706 | -7.26 (inactive) | 0.57 (inactive) | 0.498 (inactive) |

Reference: PubChem BioAssay
